Screens deposited in PubChem BioAssay by Broad Institute.
Shown are actives, neighbours in structure and some others; about 8.1% of the full set was active somewhere.
NOMO-1 viab: STK33 inhibitor candidate reducing NOMO-1 cell viability; NOMO-1 AML viability, CellTiter-Glo luminescence, 72 h; inhibition, % (concentration not given with the values); hit rate 7.5% among 37,000; AID 2330; in the data active means inhibition above about 80%; inconclusive means no clear call, values can overlap the other calls
Shh pathway inh: blocks Sonic Hedgehog signaling. inhibition, % (test concentration not listed). Shh-LIGHT2 Gli-luciferase reporter, 30 h. hit rate 2.1% among 22,000;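 active means mean inhibition across valid replicates above about 65%, limit read from the data; inconclusive means mean under the limit, yet half or more replicates past it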;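 further: pathway switched on by Shh-conditioned medium diluted 1 in 25 in low serum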
MITF inhib: inhibitors of MITF; TRPM1 promoter luciferase, luminescence, 24 h; inhibition, % (concentration not given with the values); hit rate 0.28% among 37,000; in the data active means inhibition above about 85%; inconclusive means no clear call, values can overlap the other calls; inactive means below about 68%;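 further: human melanocyte line stably carrying TRPM1 promoter luciferase reporter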
Each line names hits and unclear results; the compound was inactive in the other large screens.

C[C@H](CO)N1C[C@H](C)[C@H](CN(C)S(=O)(=O)c2ccccc2)Oc2c(NC(=O)Nc3ccc(F)cc3)cccc2C1=O	Shh pathway inh 71
CC(C)c1c(O)ccc2c1CCC1C(C)(C)CCC[C@]21C (some centres undefined)	NOMO-1 viab 109, Shh pathway inh inconclusive, MITF inhib 106
Cc1cc(Cl)ccc1OC(C)C(=O)Nc1cccc(-c2nnc(-c3ccccc3)o2)c1 (centres undefined)	none (no result: Shh pathway inh)
Cc1cccc(C(C)C)c1NC(=O)CN(C1CCCCC1)S(C)(=O)=O	none (no result: Shh pathway inh)
Cc1cc(C(=O)Nc2cccc3c2O[C@H](CN(C)Cc2ccc(Oc4ccccc4)cc2)[C@@H](C)CN([C@@H](C)CO)C3=O)n(C)n1	Shh pathway inh 77
Cn1c(SCCCN2C(=O)c3cccc4cccc(c34)C2=O)nnc1-c1ccncc1	none (no result: Shh pathway inh)
C[C@H](CO)N1C[C@H](C)[C@@H](CN(C)Cc2ccc(Oc3ccccc3)cc2)Oc2ccc(NC(=O)Nc3ccc(C(F)(F)F)cc3)cc2C1=O	NOMO-1 viab 128
C[C@H]1CN([C@@H](C)CO)C(=O)c2cccc(NS(=O)(=O)c3cn(C)cn3)c2O[C@@H]1CN(C)C(=O)Nc1ccc2c(c1)OCO2	none
C[C@@H]1CN([C@H](C)CO)C(=O)c2cc(NC(=O)Nc3ccc(C(F)(F)F)cc3)ccc2O[C@H]1CN(C)Cc1ccc(C(=O)Nc2ccccc2N)cc1	none (no result: Shh pathway inh)
COc1cc(NC(=O)COc2ccccc2OC)cc(OC)c1	none (no result: Shh pathway inh)
C[C@@H]1CN([C@H](C)CO)C(=O)c2cccc(NC(=O)Nc3ccc(C(F)(F)F)cc3)c2O[C@H]1CN(C)CC1CCCCC1	NOMO-1 viab inconclusive
COc1ccc(CN(C)C[C@H]2Oc3c(NC(=O)Nc4ccc(OC)cc4)cccc3C(=O)N([C@H](C)CO)C[C@H]2C)cc1	none
CC(C)NC(=O)Nc1ccc2c(c1)C(=O)N([C@@H](C)CO)C[C@@H](C)[C@@H](CN(C)Cc1ccncc1)O2	none (no result: Shh pathway inh)
C[C@@H]1CN([C@@H](C)CO)C(=O)c2cccc(NC(=O)Nc3ccccc3)c2O[C@@H]1CN(C)C(=O)Nc1ccc(C(F)(F)F)cc1	none
C[C@@H]1CN([C@@H](C)CO)C(=O)Cc2cc(NC(=O)Nc3ccc(C(F)(F)F)cc3)ccc2O[C@@H]1CN(C)Cc1ccncc1	NOMO-1 viab 115.8
COc1ccc(-c2ccc(CCC(=O)O)n2-c2ccc(Br)cc2)cc1	none (no result: Shh pathway inh)
O=C(O)CCC(=O)c1ccc(-c2ccccc2)cc1	none
C[C@@H]1CN([C@H](C)CO)C(=O)Cc2cc(N(C)C)ccc2O[C@@H]1CN(C)Cc1ccc(Cl)c(Cl)c1	NOMO-1 viab 99
C[C@H](CO)N1C[C@H](C)[C@@H](CN(C)Cc2ccc(Oc3ccccc3)cc2)Oc2ccc(NC(=O)CCC(F)(F)F)cc2C1=O	none (no result: Shh pathway inh)
C[C@@H]1CCCCO[C@H](CN(C)C(=O)NC2CCCCC2)[C@@H](C)CN([C@H](C)CO)C(=O)c2cc(NC(=O)Nc3ccc4c(c3)OCO4)ccc2O1	none
CN1CCN2c3ncccc3Cc3ccccc3C2C1 (centres undefined)	none
C[C@@H]1CN([C@H](C)CO)C(=O)c2cc(NS(=O)(=O)c3cccs3)ccc2O[C@@H]1CN(C)Cc1ccc(-c2ccccc2)cc1	NOMO-1 viab 113.3
COC(=O)CCc1[nH]c2ccccc2c1Sc1ccccc1	NOMO-1 viab 140.2
CNS(=O)(=O)c1cc(-c2nnc(Nc3ccc(NC(C)=O)cc3)c3ccccc23)ccc1C	none (no result: Shh pathway inh)
Cc1cccc(OCC(=O)Nc2ccccc2C(=O)NC2CCCCC2)c1	none (no result: Shh pathway inh)
C[C@H]1CN([C@@H](C)CO)C(=O)Cc2cc(NS(=O)(=O)c3cccs3)ccc2O[C@H]1CN(C)Cc1ccc(Oc2ccccc2)cc1	none
C[C@H](CO)N1C[C@H](C)[C@H](CN(C)C(=O)Nc2ccc(C(F)(F)F)cc2)Oc2ccc(NC(=O)Nc3cccc4ccccc34)cc2CC1=O	none
CCOc1ccccc1NC(=O)Cn1cnc2scc(-c3ccc(Cl)cc3)c2c1=O	none (no result: Shh pathway inh)
C=CCc1ccc(O[C@@H]2O[C@H](CO)[C@@H](O)[C@H](O)[C@H]2O)c(O[C@@H]2O[C@H](CO)[C@@H](O)[C@H](O)[C@H]2O)c1	NOMO-1 viab 120
COc1ccc(/C=C2\C(=O)c3ccccc3OC2c2ccccc2)cc1 (centres undefined)	NOMO-1 viab 120
C[C@@H]1CN([C@H](C)CO)C(=O)Cc2cc(NC(=O)Nc3ccc(C(F)(F)F)cc3)ccc2O[C@H]1CN(C)S(=O)(=O)c1ccccc1	none
C[C@H](CO)N1C[C@H](C)[C@H](CN(C)S(C)(=O)=O)Oc2ccc(NC(=O)CCN3CCOCC3)cc2CC1=O	none (no result: Shh pathway inh)
O=C(Cn1c(=O)oc2ccccc21)Nc1cccc([N+](=O)[O-])c1	none (no result: Shh pathway inh)
CC(C)(C)Nc1cccccc1=NCc1ccccc1	NOMO-1 viab 91.9 (no result: Shh pathway inh)
C[C@@H]1CN([C@H](C)CO)C(=O)c2cc(NS(=O)(=O)c3cn(C)cn3)ccc2O[C@H]1CN(C)C(=O)NC1CCCCC1	none
Cn1c(SCC(=O)Nc2ccccc2)nc2sc3c(c2c1=O)CCC3	none (no result: Shh pathway inh)
C[C@H]1CN([C@@H](C)CO)C(=O)Cc2cc(NC(=O)c3ccncc3)ccc2O[C@H]1CN(C)CC1CC1	none
C[C@H](CO)N1C[C@H](C)[C@H](CN(C)S(=O)(=O)c2ccc(Cl)cc2)Oc2c(NC(=O)C3CC3)cccc2C1=O	Shh pathway inh 98
C[C@@H]1CN([C@@H](C)CO)C(=O)Cc2cc(NC(=O)Nc3ccc(C(F)(F)F)cc3)ccc2O[C@@H]1CN(C)C(=O)Nc1ccc(F)cc1	NOMO-1 viab 115
CCOc1ccc2nc(SCC(=O)Nc3cccc(C(F)(F)F)c3)sc2c1	none (no result: Shh pathway inh)
CCOC(=O)c1c(CN2CCCCC2)n(-c2ccccc2)c2ccc(OC(C)=O)cc12	none
Cc1ccc(S(=O)(=O)N(C)C[C@@H]2Oc3c(NC(=O)Nc4ccc(C(F)(F)F)cc4)cccc3C(=O)N([C@@H](C)CO)C[C@H]2C)cc1	none
COc1ccc(NC(=O)CN2CCN(S(=O)(=O)c3c(C)cc(C)cc3C)CC2)cc1	none (no result: Shh pathway inh)
C[C@@H]1CN([C@@H](C)CO)C(=O)c2cccc(NC(=O)Nc3ccc(C(F)(F)F)cc3)c2O[C@H]1CN(C)Cc1ccc(-c2ccccc2)cc1	none
CCC(C)C(O)C(C)(O)/C=C/C1=CC2=C(Cl)C(=O)C(C)(O)C(OC(C)=O)C2CO1 (centres undefined)	NOMO-1 viab 119.9
O=C(CN1C(=O)c2ccccc2C1=O)c1ccc(C(F)(F)F)cc1	none
CC(C)Cc1nc(SC(C)C(=O)Nc2cccc(Cl)c2)n[nH]1 (centres undefined)	none (no result: Shh pathway inh)
COc1ccc(NC(=O)CCCSc2nc(N)c3c(C)c(C)sc3n2)cc1	none (no result: Shh pathway inh)
C[C@H]1CN([C@@H](C)CO)C(=O)Cc2cc(NC(=O)CCCCCC(=O)Nc3ccccc3N)ccc2O[C@@H]1CN(C)Cc1ccc(Oc2ccccc2)cc1	NOMO-1 viab 122 (no result: Shh pathway inh)
COc1ccc(CC(N)C(=O)N[C@H]2[C@@H](O)[C@H](n3cnc4c(N(C)C)ncnc43)O[C@@H]2CO)cc1 (some centres undefined)	NOMO-1 viab 97.8, Shh pathway inh 97.1, MITF inhib 92.1
C[C@H](CO)N1C[C@H](C)[C@H](CN(C)C(=O)Nc2ccc3c(c2)OCO3)Oc2c(NC(=O)Nc3ccc(C(F)(F)F)cc3)cccc2C1=O	NOMO-1 viab 115
C[C@@H]1CN([C@@H](C)CO)C(=O)c2cc(NC(=O)Nc3ccc4c(c3)OCO4)ccc2O[C@@H]1CN(C)C(=O)Nc1ccc(C(F)(F)F)cc1	NOMO-1 viab 93.4
Cc1cc(C)c(NS(=O)(=O)c2ccc(NC(=O)c3nc4nc(C)cc(C(F)F)n4n3)cc2)c(C)c1	none (no result: Shh pathway inh)
